# Data from the supplement of paper PMC3842684.
# Test system: P. falciparum NF54-pfs16-GFP early (I-III) stage gametocytes
# Experiment: relative % inhibition of viable gametocyte number; higher = more gametocytocidal
# Conditions: 0.5 µM; stage: early (I-III) gametocyte; incubation 72 h
# In short: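 Viable gametocytes were counted by confocal imaging as elongated GFP objects carrying MitoTracker Red signal above a cut-off, after 72 h of compound exposure (5 or 0.5 µM) at 37°C in 5% CO2 and 5% O2 and overnight staining. The NF54 pfs16-GFP gametocytes had been magnet-isolated at early (I/IIa, day 2) or late (day 8) stage and plated at 10% parasitaemia, 0.1% haematocrit in 384-well poly-D-lysine imaging plates. Relative inhibition was normalised to vehicle and positive-control wells within each plate.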
row,SMILES,relative % inhibition [%]
1,COc1ccc(CCN2CCC(CN(C)Cc3cnn(-c4ccccc4)c3)CC2)cc1,4.18
2,COc1ccc2c(=O)cc(C(Cl)(Cl)Cl)oc2c1,68.6
3,O=C1c2ccc3c4c(ccc(c24)C(=O)N1CCCCO)C(=O)N(CCCCO)C3=O,-9.07
4,COc1ccc(Nc2cc(C)nc(NCc3ccccc3)n2)cc1,-3.8
5,O=C(Nc1nc(-c2ccccn2)cs1)c1ccccc1Br,10.8
6,COc1ccc(C(C)=O)cc1N1C(=O)C2C(C1=O)C1(c3ccccc3)C(=O)C2(c2ccccc2)C(c2ccc(C)cc2)=C1c1ccc(C)cc1 (stereo not drawn),52.9
7,CC(C)(C)c1ccc(C(=O)Nc2nc3ccccc3s2)cc1,0.793
8,COc1ccc(Nc2nc(NN=Cc3ccc(O)cc3)nc(Nc3ccc([N+](=O)[O-])cc3)n2)cc1,-0.568
9,CCOc1cccc(C(=O)Nc2ccc(-c3nc4ccccc4[nH]3)cc2)c1,35.7
10,CN1CCN(c2c3c(c(C#N)c4nc5ccccc5n24)CCC3)CC1,-35.3
11,CCOC(=O)c1ccc2nc(-c3ccccc3)cc(O)c2c1,2.53
12,Fc1ccc2[nH]c3c(NCCCN4CCOCC4)ncnc3c2c1,18.8
13,O=C(NC1CCN(Cc2ccccc2)CC1)c1cc(-c2cccnc2)nc2ccc(Cl)cc12,3.2
14,CC(C)(C)CC(C)(C)NCC(O)COc1ccc(Cl)cc1Cl (stereo not drawn),34.8
15,COc1ccc(C2c3ccc4ccccc4c3Oc3ncn(CCCN(C)C)c(=N)c32)cc1 (stereo not drawn),76.2
16,O=C(Nc1cccc(C(F)(F)F)c1)c1cc(Cl)ccc1O,-0.916
17,Cc1ccc(-c2cc3c(nn2)-c2ccccc2C3=O)cc1,2.74
18,CCCCOC(=O)c1ccc(Nc2cc(C)nc3ccc(OC)cc23)cc1,-28.1
19,Nc1ccc(-c2nc3cc(Cc4ccc5[nH]c(-c6ccc(N)cc6)nc5c4)ccc3[nH]2)cc1,14.7
20,O=C(Nc1cccc(C2=NCCN2)c1)Nc1cccc(C2=NCCN2)c1,9.97

row,SMILES,relative % inhibition [%]
1,CCCCc1c(C)nc2c(OC)cccc2c1O,12.7
2,O=C(Nc1ccc(-c2nc3ccccc3[nH]2)cc1)c1ccc(Cl)c(Cl)c1,14.9
3,CCCc1c(C)nc2ccccc2c1O,-8.06
4,COc1ccc2nc(N)nc(C)c2c1,15.7
5,O=C(Nc1ccsc1C(=O)NC1CCCCC1)c1ccc(F)cc1,-1.56
6,Cc1cc(N2CCN(C3CCCC3)CC2)n2c(nc3ccccc32)c1C#N,-10.1
7,COc1ccc(OC)c(C2C3=C(CC(C)(C)CC3=O)N(c3ccc(Cl)c(Cl)c3)C3=C2C(=O)CC(C)(C)C3)c1,13.6
8,CCn1c(CN2CCN(Cc3ccccc3)CC2)nc2cc(NC(=O)c3cccs3)ccc21,-11.6
9,COc1ccc(C=C2SC(Nc3ccccc3)=NC2=O)cc1,11.7
10,COc1ccc(C2=C(c3ccc(OC)cc3)C3(c4ccccc4)C(=O)C2(c2ccccc2)C2C(=O)N(c4ccc(C)cc4)C(=O)C23)cc1 (stereo not drawn),60.3
11,Oc1c(CN2CCN(c3ccccc3F)CC2)cc(Br)c2cccnc12,15.7
12,COc1ccc(C2N(C)c3ccccc3N2C)cc1,24.6
13,CC(C)CCNCC(O)Cn1c2ccccc2c2ccccc21 (stereo not drawn),23.7
14,CCCn1c(=N)c(C(=O)NC2CCCCC2)cc2c(=O)n3cccc(C)c3nc21,13.4
15,O=c1nc(C=Cc2ccc(Cl)cc2)oc2ccccc12,10.5
16,COC(=O)c1ccc(C2C3=C(O)CC(c4ccc(F)cc4)CC3=Nc3ccccc3N2C(=O)c2ccccc2)cc1 (stereo not drawn),26.9
17,CCCCCn1c(=N)n(CC(O)COc2cccc(C)c2)c2ccccc21 (stereo not drawn),37.7
18,COc1ccc(N2CCN(C(CNC(=O)CC(C)(C)C)c3ccc4c(c3)OCO4)CC2)cc1 (stereo not drawn),31.4
19,Nc1ccc(-c2nc3cc(Oc4ccc(Oc5ccc6[nH]c(-c7ccc(N)cc7)nc6c5)cc4)ccc3[nH]2)cc1,13.7

# Same assay, conditions: 5 µM; stage: early (I-III) gametocyte; incubation 72 h
row,SMILES,relative % inhibition [%]
1,COc1ccc(CCN2CCC(CN(C)Cc3cnn(-c4ccccc4)c3)CC2)cc1,65.3
2,COc1ccc2c(=O)cc(C(Cl)(Cl)Cl)oc2c1,85.1
3,O=C1c2ccc3c4c(ccc(c24)C(=O)N1CCCCO)C(=O)N(CCCCO)C3=O,4.23
4,COc1ccc(Nc2cc(C)nc(NCc3ccccc3)n2)cc1,26.6
5,O=C(Nc1nc(-c2ccccn2)cs1)c1ccccc1Br,93.2
6,COc1ccc(C(C)=O)cc1N1C(=O)C2C(C1=O)C1(c3ccccc3)C(=O)C2(c2ccccc2)C(c2ccc(C)cc2)=C1c1ccc(C)cc1 (stereo not drawn),93.5
7,CC(C)(C)c1ccc(C(=O)Nc2nc3ccccc3s2)cc1,31
8,COc1ccc(Nc2nc(NN=Cc3ccc(O)cc3)nc(Nc3ccc([N+](=O)[O-])cc3)n2)cc1,101
9,CCOc1cccc(C(=O)Nc2ccc(-c3nc4ccccc4[nH]3)cc2)c1,-17.2
10,CN1CCN(c2c3c(c(C#N)c4nc5ccccc5n24)CCC3)CC1,-26.5
11,CCOC(=O)c1ccc2nc(-c3ccccc3)cc(O)c2c1,2.35
12,Fc1ccc2[nH]c3c(NCCCN4CCOCC4)ncnc3c2c1,97.3
13,O=C(NC1CCN(Cc2ccccc2)CC1)c1cc(-c2cccnc2)nc2ccc(Cl)cc12,46.2
14,CC(C)(C)CC(C)(C)NCC(O)COc1ccc(Cl)cc1Cl (stereo not drawn),92.4
15,COc1ccc(C2c3ccc4ccccc4c3Oc3ncn(CCCN(C)C)c(=N)c32)cc1 (stereo not drawn),-22.6
16,O=C(Nc1cccc(C(F)(F)F)c1)c1cc(Cl)ccc1O,104
17,Cc1ccc(-c2cc3c(nn2)-c2ccccc2C3=O)cc1,95
18,CCCCOC(=O)c1ccc(Nc2cc(C)nc3ccc(OC)cc23)cc1,70
19,Nc1ccc(-c2nc3cc(Cc4ccc5[nH]c(-c6ccc(N)cc6)nc5c4)ccc3[nH]2)cc1,100
20,O=C(Nc1cccc(C2=NCCN2)c1)Nc1cccc(C2=NCCN2)c1,6.29

row,SMILES,relative % inhibition [%]
1,CCCCc1c(C)nc2c(OC)cccc2c1O,-0.633
2,O=C(Nc1ccc(-c2nc3ccccc3[nH]2)cc1)c1ccc(Cl)c(Cl)c1,-3.57
3,CCCc1c(C)nc2ccccc2c1O,15.7
4,COc1ccc2nc(N)nc(C)c2c1,24.8
5,O=C(Nc1ccsc1C(=O)NC1CCCCC1)c1ccc(F)cc1,19.9
6,Cc1cc(N2CCN(C3CCCC3)CC2)n2c(nc3ccccc32)c1C#N,-15.8
7,COc1ccc(OC)c(C2C3=C(CC(C)(C)CC3=O)N(c3ccc(Cl)c(Cl)c3)C3=C2C(=O)CC(C)(C)C3)c1,67.1
8,CCn1c(CN2CCN(Cc3ccccc3)CC2)nc2cc(NC(=O)c3cccs3)ccc21,9.85
9,COc1ccc(C=C2SC(Nc3ccccc3)=NC2=O)cc1,17.7
10,COc1ccc(C2=C(c3ccc(OC)cc3)C3(c4ccccc4)C(=O)C2(c2ccccc2)C2C(=O)N(c4ccc(C)cc4)C(=O)C23)cc1 (stereo not drawn),84.7
11,Oc1c(CN2CCN(c3ccccc3F)CC2)cc(Br)c2cccnc12,89.8
12,COc1ccc(C2N(C)c3ccccc3N2C)cc1,30.9
13,CC(C)CCNCC(O)Cn1c2ccccc2c2ccccc21 (stereo not drawn),102
14,CCCn1c(=N)c(C(=O)NC2CCCCC2)cc2c(=O)n3cccc(C)c3nc21,24.4
15,O=c1nc(C=Cc2ccc(Cl)cc2)oc2ccccc12,-14.5
16,COC(=O)c1ccc(C2C3=C(O)CC(c4ccc(F)cc4)CC3=Nc3ccccc3N2C(=O)c2ccccc2)cc1 (stereo not drawn),103
17,CCCCCn1c(=N)n(CC(O)COc2cccc(C)c2)c2ccccc21 (stereo not drawn),74.5
18,COc1ccc(N2CCN(C(CNC(=O)CC(C)(C)C)c3ccc4c(c3)OCO4)CC2)cc1 (stereo not drawn),24.4
19,Nc1ccc(-c2nc3cc(Oc4ccc(Oc5ccc6[nH]c(-c7ccc(N)cc7)nc6c5)cc4)ccc3[nH]2)cc1,98
